Screening data as filed in PubChem.
ROS inducer: inducers of reactive oxygen species in cancer cells. U2OS ROS induction, H2DCF-DA fluorescence. ROS induction (% of piperlongumine), % at 10 µM. 46,000 tested, 2% active. AID 624156; in the data active = ROS induction above about 79%, passing the limit was not always enough;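 also: 0% = DMSO vehicle median and 100% = reference compound median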
The depositor's hits bear a star. The full list was thinned out, with hits kept by preference.

SMILES | ROS inducer
C[C@H](CO)N1C[C@H](C)[C@@H](CN(C)CC2CC2)Oc2ccc(NS(=O)(=O)c3ccc(F)cc3)cc2C1=O | 8.0
C[C@H]1CN([C@@H](C)CO)C(=O)c2cc(NC(=O)CCCN(C)C)ccc2O[C@H]1CN(C)Cc1ccc(C(=O)O)cc1 | -8.9
C[C@H](CO)N1C[C@H](C)[C@@H](CN(C)C(=O)Nc2cccc(C(F)(F)F)c2)OCc2cn(nn2)CCCC1=O | -6.9
C=CCNC(=O)[C@H]1[C@@H]2C(=O)O[C@@H](c3ccccc3)[C@@H](c3ccccc3)N2[C@@H](c2ccc(OCCO)cc2)[C@]12C(=O)Nc1ccc(C#CCC(C(=O)OC)C(=O)OC)cc12 | 156.6*
Oc1ccc([C@H]2Oc3c(c(O)cc4c3[C@@H]3c5c(O)cc(O)cc5O[C@@](c5ccc(O)cc5)(O4)[C@@H]3O)C[C@H]2O)cc1 | 2.0
COc1ccc(C#Cc2ccc3c(c2)[C@]2(C(=O)N3)[C@H](C(=O)N3CCc4cc(OC)c(OC)cc4C3)[C@H]3C(=O)O[C@H](c4ccccc4)[C@H](c4ccccc4)N3[C@@H]2c2ccc(OCCO)cc2)cc1 | 22.7
C[C@@H]1CCCCO[C@H](CN(C)C(=O)Nc2ccc(F)cc2)[C@@H](C)CN([C@H](C)CO)C(=O)c2cc(NS(=O)(=O)c3cccs3)ccc2O1 | 5.3
C[C@@H]1CN([C@@H](C)CO)C(=O)c2cccc(NC(=O)c3nc4ccccc4s3)c2O[C@@H]1CN(C)Cc1ccc(C(=O)O)cc1 | 8.5
CCCCn1c2ccccc2c2nnc(SCC(=O)c3ccccc3)nc21 | -6.4
CC(C)NC(=O)Nc1ccc2c(c1)CC(=O)N([C@H](C)CO)C[C@H](C)[C@H](CN(C)C(=O)Nc1ccc(C(F)(F)F)cc1)O2 | -7.1
C[C@H]1CN([C@@H](C)CO)C(=O)c2cccc(NC(=O)C3CCCCC3)c2O[C@H]1CN(C)Cc1ccc(Oc2ccccc2)cc1 | 34.2
C[C@@H]1CN([C@@H](C)CO)C(=O)c2cccc(NC(=O)C3CCCCC3)c2O[C@@H]1CN(C)Cc1ccc(C(F)(F)F)cc1 | -5.3
COC(=O)CCCCCCC(=O)N/N=C/c1ccncc1Br | 15.2
Cc1noc(C)c1S(=O)(=O)Nc1ccc2c(c1)C(=O)N([C@@H](C)CO)C[C@@H](C)[C@H](CN(C)C(=O)Nc1ccc3c(c1)OCO3)O2 | 2.8
C[C@@H]1CN([C@@H](C)CO)C(=O)CCCn2cc(nn2)CO[C@@H]1CN(C)S(=O)(=O)c1ccc2ccccc2c1 | 0.9
C[C@H](CO)N1C[C@H](C)[C@H](CN(C)C(=O)Nc2ccc3c(c2)OCO3)Oc2ccc(NS(C)(=O)=O)cc2CC1=O | 122.7*
COc1cccc(OCC(=O)Nc2ccc(-c3nc4ccccc4[nH]3)cc2)c1 | -1.8
CCCn1c(=N)c(C(=O)OC)cc2c(=O)n3ccccc3nc21 | 17.1
CN(C(=O)CSc1nc(N)c2c3c(sc2n1)CSC(C)(C)C3)c1ccccc1 | 122.1*
C[C@H](CO)N1C[C@H](C)[C@H](CN(C)C(=O)Nc2ccc3c(c2)OCO3)Oc2ccc(NS(=O)(=O)c3ccccc3)cc2CC1=O | -4.1
C[C@@H]1CN([C@@H](C)CO)C(=O)c2cc(NC(=O)C3CC3)ccc2O[C@@H]1CN(C)Cc1ccc(Oc2ccccc2)cc1 | -3.6
COc1cc(C2NC(=O)NC(c3ccccc3)=C2C(=O)c2ccccc2)cc(I)c1OCC(=O)O (centres undefined) | -2.3
C[C@H]1CN([C@@H](C)CO)C(=O)c2cccc(NC(=O)c3ccncc3)c2O[C@H]1CN(C)Cc1ccc(Cl)c(Cl)c1 | -3.9
Cc1ccc(NC(=O)c2sc3ncn(CC(=O)Nc4cc(C(F)(F)F)ccc4Cl)c(=O)c3c2C)c(C)c1 | 9.3
Cc1ccc(S(=O)(=O)Nc2ccc3c(c2)C(=O)N([C@H](C)CO)C[C@H](C)[C@@H](CN(C)S(=O)(=O)c2c(C)noc2C)OCCCC[C@@H](C)O3)cc1 | 12.4
SMILES | ROS inducer
COCCOC(=O)N1C(=O)[C@@]2(c3cc(C#Cc4ccc(OC)cc4)ccc31)[C@H](c1ccccc1OCCO)N1[C@H](c3ccccc3)[C@H](c3ccccc3)OC(=O)[C@H]1[C@@H]2C(N)=O | 74.3
O=C1O[C@@H](c2ccccc2)[C@@H](c2ccccc2)N2[C@@H](c3ccc(OCCO)cc3)[C@]3(C(=O)Nc4ccc(C#CC5=CCCCC5)cc43)[C@@H](C(=O)O)[C@H]12 | 159.2*
C[C@@H]1CCCCO[C@H](CN(C)S(=O)(=O)c2ccc(F)cc2)[C@@H](C)CN([C@H](C)CO)C(=O)c2cc(NS(=O)(=O)c3cccs3)ccc2O1 | 22.8
O=C(NCc1ccccn1)c1ccc(NC(=O)c2ccco2)cc1 | -5.9
C[C@H](CO)N1C[C@H](C)[C@@H](CN(C)S(=O)(=O)c2ccc(Cl)cc2)Oc2ccc(NC(=O)Nc3ccc(F)cc3)cc2C1=O | 12.4
C[C@@H]1CCCCO[C@@H](CN(C)C(=O)C2CCCCC2)[C@@H](C)CN([C@H](C)CO)C(=O)c2cc(NS(=O)(=O)c3ccccc3)ccc2O1 | 109.7*
COc1cc(/C=C\C(=O)O)cc(OC)c1OC | -5.0
Cc1onc(-c2ccccc2Cl)c1C(=O)N(Cc1nc(-c2ccccc2)no1)C1CCCCC1 | 10.7
Cc1ccc(C)c(NC(=O)CCCn2cc([N+](=O)[O-])cn2)c1 | -9.1
COC(=O)c1ccccc1C(=O)c1ccccc1 | 7.0
Cc1ccc(S(=O)(=O)N(C)C[C@H]2OCCCC[C@@H](C)Oc3ccc(NS(=O)(=O)c4c(C)noc4C)cc3C(=O)N([C@H](C)CO)C[C@@H]2C)cc1 | 4.2
COc1ccc(OC)c(-c2nc(C)sc2CC(=O)O)c1 | -13.7
CCc1nn(C(C)C(=O)NCCN2CCN(c3cccc(C)c3C)CC2)c(=O)c2cc3occc3n12 (centres undefined) | 5.4
O=C(NCc1ccccn1)Nc1ccc(F)cc1F | -8.7
Cc1ccc(S(=O)(=O)Nc2ccc3c(c2)C(=O)N([C@H](C)CO)C[C@H](C)[C@@H](CN(C)CC2CCCCC2)OCCCC[C@@H](C)O3)cc1 | 12.4
C[C@@H]1CCCCO[C@@H](CN(C)S(=O)(=O)c2cccs2)[C@@H](C)CN([C@H](C)CO)C(=O)c2cc(NS(=O)(=O)c3ccc(F)cc3)ccc2O1 | 101.7*
COc1ccc(OC(=O)N(C)C[C@@H]2OCc3cn(nn3)CCCC(=O)N([C@H](C)CO)C[C@H]2C)cc1 | -4.6
CC(=O)OCC(=O)[C@@]12OC3(CCCC3)O[C@@H]1CC1C3CCC4=CC(=O)C=C[C@]4(C)[C@@]3(F)[C@@H](O)C[C@@]12C (some centres undefined) | 129.5*
C[C@H]1CN([C@@H](C)CO)C(=O)Cc2cc(N(C)C)ccc2O[C@@H]1CN(C)Cc1ccc(C(=O)O)cc1 | 112.6*
Cc1cccc(NC(=O)Nc2nnc(N3CCCCC3C)s2)c1C (centres undefined) | -9.3
C=CCNC(=O)[C@H]1[C@@H]2C(=O)O[C@@H](c3ccccc3)[C@@H](c3ccccc3)N2[C@@H](c2ccc(OCCO)cc2)[C@]12C(=O)Nc1ccc(C#CC3=CCCCC3)cc12 | 43.3
C=CCNC(=O)[C@H]1[C@@H]2C(=O)O[C@@H](c3ccccc3)[C@@H](c3ccccc3)N2[C@@H](c2ccccc2OCCO)[C@]12C(=O)N(C(=O)OCCOC)c1ccc(C#CCC(C(=O)OC)C(=O)OC)cc12 | 178.5*
COc1ccc(S(=O)(=O)N(C)C[C@H]2Oc3ccc(NS(=O)(=O)c4cn(C)cn4)cc3C(=O)N([C@@H](C)CO)C[C@H]2C)cc1 | -4.5
Cc1ccc(NC(=O)CSc2nc3ccc([N+](=O)[O-])cc3s2)cc1Cl | 9.5
